Columns and labels:
Assay in all cases: DAPPL (digital affinity profiling via proximity ligation, sequencing); 10 mM Tris-HCl pH 7.5, 50 mM NaCl, 1 mM DTT, 4% glycerol, room temperature, 30 min; GST-TFs on glutathione beads, 16-mer random dsDNA library, 0.1% formaldehyde crosslink after washing; high values mean tight binding
FEV = biological target: T1, FEV (Homo sapiens, UniProt Q99581 1-238); settings: protein: recombinant; tags: N-terminal GST; dsDNA, one strand shown
T1 sequence: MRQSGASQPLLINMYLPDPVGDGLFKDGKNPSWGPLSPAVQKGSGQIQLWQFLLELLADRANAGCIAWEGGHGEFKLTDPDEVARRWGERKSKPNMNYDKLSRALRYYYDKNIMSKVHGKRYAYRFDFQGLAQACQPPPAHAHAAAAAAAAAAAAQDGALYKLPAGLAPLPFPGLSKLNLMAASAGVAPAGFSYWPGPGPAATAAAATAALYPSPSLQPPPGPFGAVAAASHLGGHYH
Method in brief: (§1)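 A tag-only sample was pooled with DNA-barcoded human transcription factors that had been expressed in yeast as GST fusions and captured on glutathione beads. The pools were incubated for 30 min at room temperature with 200 nmole of a random double-stranded 16-mer DNA library in Tris/NaCl/DTT/glycerol buffer, then washed, crosslinked with 0.1% formaldehyde, proximity-ligated (BsaI/T4 ligase, 1 h, 37 °C), PCR-amplified and sequenced on an Illumina NextSeq500. Binding signal is each hexamer's read frequency for a factor divided by its frequency for the tag-only sample.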

ETV5 = ETV5 (Homo sapiens, UniProt P41161 1-510); settings: protein: recombinant; tags: N-terminal GST; dsDNA, one strand shown
Chain of ETV5 (P41161 whole entry): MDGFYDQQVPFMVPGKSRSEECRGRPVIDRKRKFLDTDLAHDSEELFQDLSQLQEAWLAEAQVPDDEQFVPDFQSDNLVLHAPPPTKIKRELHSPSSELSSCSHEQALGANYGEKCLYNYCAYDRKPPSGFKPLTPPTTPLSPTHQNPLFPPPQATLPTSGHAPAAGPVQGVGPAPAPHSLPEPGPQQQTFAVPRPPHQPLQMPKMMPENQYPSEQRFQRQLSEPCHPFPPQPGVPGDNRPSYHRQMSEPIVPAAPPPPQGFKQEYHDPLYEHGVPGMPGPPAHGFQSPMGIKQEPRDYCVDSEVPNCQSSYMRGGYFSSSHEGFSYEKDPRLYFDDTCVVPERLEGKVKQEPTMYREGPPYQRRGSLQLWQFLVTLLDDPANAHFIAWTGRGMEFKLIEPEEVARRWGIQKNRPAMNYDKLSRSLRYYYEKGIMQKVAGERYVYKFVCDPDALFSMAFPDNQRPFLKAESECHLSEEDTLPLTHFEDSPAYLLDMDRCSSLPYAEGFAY
Method in brief: as §1

HSF1 = HSF1 (Homo sapiens, UniProt Q00613 1-529); settings: protein: recombinant; tags: N-terminal GST; chain copies: 3; dsDNA, one strand shown
Chain of HSF1 (Q00613 whole entry): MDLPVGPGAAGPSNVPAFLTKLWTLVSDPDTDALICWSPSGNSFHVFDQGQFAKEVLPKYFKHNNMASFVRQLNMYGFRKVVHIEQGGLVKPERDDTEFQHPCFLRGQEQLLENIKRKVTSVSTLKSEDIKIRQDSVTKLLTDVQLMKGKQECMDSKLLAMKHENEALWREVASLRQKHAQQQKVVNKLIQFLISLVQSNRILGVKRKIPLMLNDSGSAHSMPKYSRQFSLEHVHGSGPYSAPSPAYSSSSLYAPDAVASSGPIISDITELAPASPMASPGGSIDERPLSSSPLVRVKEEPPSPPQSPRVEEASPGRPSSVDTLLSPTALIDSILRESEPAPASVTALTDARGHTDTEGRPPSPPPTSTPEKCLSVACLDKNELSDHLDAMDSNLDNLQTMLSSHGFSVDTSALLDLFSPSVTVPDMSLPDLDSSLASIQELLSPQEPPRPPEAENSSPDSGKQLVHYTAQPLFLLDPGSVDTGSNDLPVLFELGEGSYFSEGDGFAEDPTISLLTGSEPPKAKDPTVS
Method in brief: as §1

SPIC = biological target: T2, SPIC (Homo sapiens, UniProt Q8N5J4 1-248); settings: protein: recombinant; tags: N-terminal GST; dsDNA, one strand shown
T2 sequence: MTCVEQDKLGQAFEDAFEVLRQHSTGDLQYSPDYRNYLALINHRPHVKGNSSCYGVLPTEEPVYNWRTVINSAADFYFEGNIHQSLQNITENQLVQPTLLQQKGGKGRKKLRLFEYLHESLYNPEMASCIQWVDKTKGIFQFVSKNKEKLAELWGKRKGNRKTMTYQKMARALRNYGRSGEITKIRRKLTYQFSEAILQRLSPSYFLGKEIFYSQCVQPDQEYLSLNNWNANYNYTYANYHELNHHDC
Method in brief: as §1

ELF4 = ELF4 (Homo sapiens, UniProt Q99607 1-663); settings: protein: recombinant; tags: N-terminal GST; dsDNA, one strand shown
Chain of ELF4 (Q99607 whole entry): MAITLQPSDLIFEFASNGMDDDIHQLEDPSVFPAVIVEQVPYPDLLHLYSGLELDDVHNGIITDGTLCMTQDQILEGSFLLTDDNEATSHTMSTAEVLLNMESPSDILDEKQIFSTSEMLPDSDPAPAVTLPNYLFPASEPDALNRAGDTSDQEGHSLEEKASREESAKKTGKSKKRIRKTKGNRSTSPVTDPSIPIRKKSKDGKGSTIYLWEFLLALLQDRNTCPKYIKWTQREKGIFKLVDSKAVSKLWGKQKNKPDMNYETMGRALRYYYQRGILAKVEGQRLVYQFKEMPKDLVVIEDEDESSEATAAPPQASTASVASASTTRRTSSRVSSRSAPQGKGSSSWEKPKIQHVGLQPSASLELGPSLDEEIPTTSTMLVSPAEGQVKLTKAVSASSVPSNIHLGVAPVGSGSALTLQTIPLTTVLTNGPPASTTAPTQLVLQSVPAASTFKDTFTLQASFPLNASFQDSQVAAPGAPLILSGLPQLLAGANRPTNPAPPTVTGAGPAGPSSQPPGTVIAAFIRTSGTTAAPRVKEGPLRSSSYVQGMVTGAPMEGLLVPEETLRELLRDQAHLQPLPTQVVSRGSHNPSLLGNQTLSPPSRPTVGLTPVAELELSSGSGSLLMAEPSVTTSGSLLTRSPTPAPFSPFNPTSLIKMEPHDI
Method in brief: as §1

ELK4 = biological target: T3, ELK4 (Homo sapiens, UniProt P28324-2 1-405); settings: protein: recombinant; tags: N-terminal GST; dsDNA, one strand shown
T3 sequence: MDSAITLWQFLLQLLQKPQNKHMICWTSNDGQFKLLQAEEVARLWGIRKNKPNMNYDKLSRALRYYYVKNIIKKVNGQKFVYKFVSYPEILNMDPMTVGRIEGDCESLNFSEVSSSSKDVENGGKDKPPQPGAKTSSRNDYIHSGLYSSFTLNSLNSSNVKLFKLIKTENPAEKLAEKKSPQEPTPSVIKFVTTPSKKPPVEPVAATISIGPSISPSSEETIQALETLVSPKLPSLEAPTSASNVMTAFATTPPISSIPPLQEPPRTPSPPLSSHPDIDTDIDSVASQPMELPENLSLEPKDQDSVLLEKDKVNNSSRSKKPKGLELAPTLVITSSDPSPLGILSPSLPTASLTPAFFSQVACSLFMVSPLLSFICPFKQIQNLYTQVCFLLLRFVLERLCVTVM
Method in brief: as §1

ETV2 = biological target: T4, ETV2 (Homo sapiens, UniProt O00321 1-342); settings: protein: recombinant; tags: N-terminal GST; dsDNA, one strand shown
T4 sequence: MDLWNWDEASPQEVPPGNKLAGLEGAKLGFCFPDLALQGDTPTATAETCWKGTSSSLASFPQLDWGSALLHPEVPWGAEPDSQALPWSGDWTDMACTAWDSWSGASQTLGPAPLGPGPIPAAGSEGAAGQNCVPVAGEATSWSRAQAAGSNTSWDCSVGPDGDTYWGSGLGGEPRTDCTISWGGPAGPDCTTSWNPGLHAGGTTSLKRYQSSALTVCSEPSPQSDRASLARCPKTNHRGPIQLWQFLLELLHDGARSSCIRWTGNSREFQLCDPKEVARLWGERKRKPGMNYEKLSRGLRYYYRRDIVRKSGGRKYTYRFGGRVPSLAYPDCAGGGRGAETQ
Method in brief: as §1

ELF3 = biological target: T5, ELF3 (Homo sapiens, UniProt P78545 1-371); settings: protein: recombinant; tags: N-terminal GST; dsDNA, one strand shown
T5 sequence: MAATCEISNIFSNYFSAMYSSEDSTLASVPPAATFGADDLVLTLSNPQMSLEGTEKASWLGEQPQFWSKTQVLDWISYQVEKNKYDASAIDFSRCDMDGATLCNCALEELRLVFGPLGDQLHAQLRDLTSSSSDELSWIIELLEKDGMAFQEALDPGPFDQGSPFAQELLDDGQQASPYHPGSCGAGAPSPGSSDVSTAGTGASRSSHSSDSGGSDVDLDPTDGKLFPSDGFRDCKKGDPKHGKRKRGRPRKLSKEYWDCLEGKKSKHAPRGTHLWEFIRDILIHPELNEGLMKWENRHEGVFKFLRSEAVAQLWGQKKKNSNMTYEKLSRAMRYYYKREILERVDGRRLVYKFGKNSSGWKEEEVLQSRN
Method in brief: as §1

CRX = CRX (Homo sapiens, UniProt O43186 1-299); settings: protein: recombinant; tags: N-terminal GST; dsDNA, one strand shown
Chain of CRX (O43186 whole entry): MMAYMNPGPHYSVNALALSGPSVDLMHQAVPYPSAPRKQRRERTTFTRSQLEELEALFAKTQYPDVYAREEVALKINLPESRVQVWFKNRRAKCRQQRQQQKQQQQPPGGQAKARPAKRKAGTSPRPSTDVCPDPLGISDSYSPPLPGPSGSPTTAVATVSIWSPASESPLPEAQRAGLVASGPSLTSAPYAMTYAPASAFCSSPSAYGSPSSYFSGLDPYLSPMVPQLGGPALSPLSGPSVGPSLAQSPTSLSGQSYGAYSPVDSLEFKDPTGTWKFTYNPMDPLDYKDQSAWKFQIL
Method in brief: as §1

ETV1 = ETV1 (Homo sapiens, UniProt P50549 1-477); settings: protein: recombinant; tags: N-terminal GST; dsDNA, one strand shown
Chain of ETV1 (P50549 whole entry): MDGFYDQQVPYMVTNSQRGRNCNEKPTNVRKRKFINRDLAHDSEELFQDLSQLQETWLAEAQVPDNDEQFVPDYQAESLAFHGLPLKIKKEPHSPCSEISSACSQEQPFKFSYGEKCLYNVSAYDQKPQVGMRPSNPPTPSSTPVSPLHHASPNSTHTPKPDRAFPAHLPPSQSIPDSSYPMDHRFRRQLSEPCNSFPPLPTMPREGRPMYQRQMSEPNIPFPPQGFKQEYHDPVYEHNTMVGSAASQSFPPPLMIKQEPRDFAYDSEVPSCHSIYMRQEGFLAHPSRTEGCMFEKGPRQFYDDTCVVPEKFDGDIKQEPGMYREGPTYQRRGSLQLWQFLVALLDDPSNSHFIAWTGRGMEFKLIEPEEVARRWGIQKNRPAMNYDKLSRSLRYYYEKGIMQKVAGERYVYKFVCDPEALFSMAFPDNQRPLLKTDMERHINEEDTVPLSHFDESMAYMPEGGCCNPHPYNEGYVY
Method in brief: as §1

Sequence: CCTTAT
- binding signal (FEV): 1.4 fold enrichment (6-mer frequency, TF over GST control)
- binding signal (ETV5): 1.41 fold enrichment (6-mer frequency, TF over GST control)
- binding signal (HSF1): 1.35 fold enrichment (6-mer frequency, TF over GST control)
- binding signal (SPIC): 1.33 fold enrichment (6-mer frequency, TF over GST control)
- binding signal (ELF4): 1.47 fold enrichment (6-mer frequency, TF over GST control)
- binding signal (ELK4): 1.45 fold enrichment (6-mer frequency, TF over GST control)
- binding signal (ETV2): 1.39 fold enrichment (6-mer frequency, TF over GST control)
- binding signal (ELF3): 1.37 fold enrichment (6-mer frequency, TF over GST control)
- binding signal (CRX): 1.77 fold enrichment (6-mer frequency, TF over GST control)
- binding signal (ETV1): 1.62 fold enrichment (6-mer frequency, TF over GST control)

Reference: paper PMC7862700, “An all-to-all approach to the identification of sequence-specific readers for epigenetic DNA modifications on cytosine”
